Measured values published in the supplement of paper PMC6555819.

These sequences were tested on VDR:RXRa (NR concentration 270 nM, RXRa partner concentration 90 nM) (assay: PBM binding z-score (relative to random genomic background probes); higher = stronger binding; sequences stand for … in GC…GCGATTGACAGCGTAGAATGAAGG).
Method: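 Protein-binding microarray (Agilent 4x180K custom design, double-stranded 60-nt probes: 5' GC cap, 34-nt variable region, 24-nt constant primer region; full probe sequence given). Purified or IVT nuclear receptor:RXRα heterodimers (3:1 NR:RXRα, mostly 270:90 nM) or homodimers were incubated for 1 h in PBS with 2% milk and no ligand, then detected with Alexa488 antibodies. Fluorescence from o1-orientation probes (~5 replicates averaged) was converted to z-scores against 500 random hg19 background probes. Variable regions are seed direct-repeat (DR0–DR5) sites, all their single-nucleotide variants and half-site ablations.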

Row | Sequence | PBM binding z-score
1 | GTACTAAGGTGAATAGGTCGTTGATGAGTAGGCG | 1.24
2 | CCTACTGGGCCAAAAAGGTCATTGTTGCCGATAA | 4.46
3 | TTACCAAGATGAGCTGAGGTCGTTGATCCAACTC | 1.35
4 | ATCTCTAGGTAAAAGTTCAGTGTATCCCGAGGAT | 1.56
5 | ATATGTAGGTTACATCCGGGTCGTTCAGGCTATG | 2.52
6 | ACTTACGGATCAACGAGGTTATAGCACGCGTATA | 4.59
7 | AGTCAAAGTTCACTAAGTAACGTAAGATTCAGCT | 3.9
8 | GCTGCTAGGTCCACTGATGGTCAGCTAAAGCTCG | -0.609
9 | CCTAGCAGGCCAGGGTCTCTCAAGCATTTCGCTT | -0.712
10 | CCAGACAGGTGAGAAGGTAAGTCAGCCTCGATTA | -0.106
11 | TAGCCTAGGTCATGCTGGCCAGTATAGTGTCGGC | 2.04
12 | TGAATGAGGTTAAAGATCGGGGAACGTGGCGTCG | 1.61
13 | AGAATGAGGTTACCAAAGATCAGGAAAACGCTTG | 1.35
14 | ACTAGCAGGCCAAGGGTCACTTAAGATTAGTCCG | 2.88
15 | TCTTGTAGATCTACAGGAGGTTAAGAAAGATCGA | 0.41
16 | GATACAGGGTCAAAGCCAGAGTACGCGTATTGAT | 4.5
17 | ATCTCTAGTTAAAGATAGTTCAGTGAATGCAAAT | 1.04
18 | GCTACTAGTTGAAAGGGCAACCGAATGATTCTCG | 0.234
19 | CCGACTGGGGGAAAGGTTACCATACTCAGTACGA | 1.79
20 | TCTTGCAGATCAAAGGTTAAGAAAGCCGAAGCCT | 1.3

Row | Sequence | PBM binding z-score
21 | CCTTACGGGTCAAGGTCATAGCACGGGTGGTACG | 5.14
22 | TGAATGAGGTTATAAGATCAGGCAACGTTGCAAA | 0.915
23 | GCCAGTTGGTCAGTAAAAGGTCACACACCGGTCG | 3.94
24 | CCTAGCAGGCCAGGGTCACTTAAGCATTTCGCTT | 2.3
25 | TTACCCAGGTGAGCTGAGGTCGTTGATCCAACTC | 2.93
26 | TCAAGTTGGTCACGGAGGTCACACACGACGGGTA | 5.67
27 | CAAACTAGGTCACGAAAGGTCAAGGTCGAATGAC | 6.61
28 | CCCGAAAGGTCGGTTGAGGTGAGTATACGGATAA | 2.57
29 | CTCGAAAAGTCGTGCTCAGGTGAGTATACCAAAC | -0.141
30 | CCTATTAGTTAACCATAAGGGCAACCGAAGCTCG | 0.653
31 | ATACCAAGGTGATCGTGAAGTCGTTGATACTAAC | 0.0498
32 | ACTAGCAGGCCAAGGGTTACTCAAGATTAGTCCG | 0.0944
33 | GCGACTGGGGCATCAGCAGGTTACCAAAACTTAA | -0.298
34 | CAGCCTAGGTCAGGGCCAGCATAGGAGGAACGTT | 0.0584
35 | GCTAGTCGGTCAGTAAAAGGTCACACACCGGTCG | 4.18
36 | GATACAGGGTCAAGGCCAGACTACGCGTATTGAT | 4.28
37 | ATCTCTAGGTAAGAAGTTCAGTGAAAGAGAGGAC | 0.919
38 | AATACAGGGTCATTGTAGGCCAGAGTACGCACAG | 5.08
39 | CGTCAAAGTTCAAGGTAACGGAACAGAAAGCAGC | 3.63
40 | TAGCCTAGGTCATTCCGGGGCCAGTATAGAAAGC | 2.94
